The text below walks through data of PubChem BioAssay (NCATS).

Inconclusive results are not listed. Unmarked numbers belong to inactive results. The source made the active and inactive calls. Calls follow the shape of the dose curve; as a rule, active = well fitted inhibition curve with a large enough effect; inconclusive = small, poorly fitted or top-dose-only effect; inactive = no such curve, though single readings can be large or run the other way.
Potency is read from the fitted curve at half-maximal effect.

This assay in a line: qHTS to identify inhibitors of the type 1 interferon - major histocompatibility complex class I in skeletal muscle: primary screen against the NCATS Mechanism Interrogation Plate v5.0 (MIPE) Libary (AID 1347411). Also: nearly all actives have a fitted effect of over 65% in size.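 As to activity change, negative = inhibition: plate controls were vehicle for no effect and reference inhibitor for full effect.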 The following applies: iHSKM cells + IFN-b, HiBiT-tagged MHC-I luminescence, 24 h; series mostly up to 45.8 µM; activity change, negative = inhibition: at the top concentration. The procedure, abridged:
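Immortalized human C25cl48 myoblasts with HiBit knocked into endogenous HLA-B*08:01 were stimulated with 4.0 ng/ml IFN-beta and exposed to compounds (11-point 1:3 titration, top 46 uM final) for 24 hrs at 37 C; HiBiT lytic luminescence measured.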
Turning to `COc1cccc(-c2c(C)n(Cc3c(F)cccc3C(F)(F)F)c(=O)n(C[C@H](NCCCC(=O)O)c3ccccc3)c2=O)c1F`, the Potency entry was “inactive”.

Consider `C=C1C[C@H]2C=Nc3cc(OCCCOc4cc5c(cc4OC)C(=O)N4CC(=C)C[C@H]4C=N5)c(OC)cc3C(=O)N2C1`, for which the “activity change, negative = inhibition” value is 21.5%.

Turning to `O=C(O)CCNc1cc(N2CCc3ccccc3CC2)nc(-c2cccnc2)n1`, the “activity change, negative = inhibition” value is -2.28%.

`CN1CCN(C(=O)c2ccc(-c3ccc4c(C=O)c(O)ccc4c3)s2)CC1`: the Potency is 29.4 µM (active).

Regarding `N=C(N)c1ccc2nc(-c3cc(CC(=O)N[C@@H](CC(=O)O)C(=O)O)cc(-c4cc(S(N)(=O)=O)ccc4O)c3O)[nH]c2c1`, the “activity change, negative = inhibition” value is -6.4%.

For the molecule `C[C@H](Nc1nc(N[C@H](C)C(F)(F)F)nc(-c2cccc(Cl)n2)n1)C(F)(F)F`, the “activity change, negative = inhibition” value is -6.83%.

For `O=C1OC(COc2ccccc2[N+](=O)[O-])CC1Cc1ccccc1` (stereo not given), the “activity change, negative = inhibition” value was -6.24%.

In the case of `COc1cc2c(cc1OC)CN(CCc1ccc(-n3nnc(-c4cc(OC)c(OC)cc4NC(=O)c4cc(=O)c5ccccc5o4)n3)cc1)CC2`, the activity change, negative = inhibition is -5.16% [at 0.314 µM].

On to `COCCNc1cc(NC(=O)N2CCCc3cc(CN4CCN(C)CC4=O)c(C=O)nc32)ncc1C#N`, for which the activity change, negative = inhibition was -1.84% [at 8.44 µM].

With `N#Cc1ccnc(N2C(=O)CC[C@H]2C(=O)N(c2cncc(F)c2)C(C(=O)NC2CC(F)(F)C2)c2ccccc2Cl)c1` (stereo not given in full), the “activity change, negative = inhibition” value was 2.46%.

Take `CC1(N)CCN(c2cnc(-c3cccc(Cl)c3Cl)c(N)n2)CC1`: the “activity change, negative = inhibition” value is -14.4% [at 15.5 µM].

For the molecule `O=C(O)C[C@H]1CCc2c1[nH]c1ccc(OCc3ccc(C4CCCC4)c(C(F)(F)F)c3)cc21`, the “activity change, negative = inhibition” value is -24.8%.

As for `CCOc1ccc(Cc2cc([C@@H]3O[C@H](CO)[C@@H](O)[C@H](O)[C@H]3O)ccc2Cl)cc1`, the “activity change, negative = inhibition” value is -11.8%.

With `COc1cc(C)[nH]c(=O)c1CN1CCc2c(Cl)cc([C@H](OC)C3COC3)c(Cl)c2C1=O`, the “activity change, negative = inhibition” value was -0.684%.

Consider `CC[C@@]1(O)C(=O)OCc2c1cc1n(c2=O)Cc2c-1nc1ccccc1c2CCNC(C)C`, for which the Potency was 0.739 µM (active).

Consider `CC1(C)OC2=C(C(=O)c3ccccc3C2=O)[C@H](NCc2ccccc2)[C@@H]1O`, for which the Potency is 9.3 µM (active).

Turning to `CN[C@@H](C)C(=O)N[C@H](C(=O)N1CCC[C@H]1C(=O)Nc1sc(-c2ncco2)nc1-c1ccccc1)C1CCCCC1`, the “activity change, negative = inhibition” value is -16.9%.

Take `O=C(O)c1ccccc1-c1ccc(/C=c2\sc3nc4cc(Br)cnc4n3c2=O)o1`: the “activity change, negative = inhibition” value is 4.91% [at 15.5 µM].

Take `O=C(/C=C/c1ccc(/C=C/C(=O)Nc2ccc(C3=NCCN3)cc2)cc1)Nc1ccc(C2=NCCN2)cc1`: the activity change, negative = inhibition was -3.84% [at 5.1 µM].

`Cc1c(NC(=O)c2cc(C(N)=O)nc3cc(F)ccc23)c(C(F)(F)F)nn1Cc1ccc(C(C)(C)C)cc1`: the “activity change, negative = inhibition” value is -3.1%.

With `COC1CCC(N2C(=O)CNc3ncc(-c4ccc(C(C)(C)O)nc4)nc32)CC1` (stereo not given), the Potency is 13.1 µM (active).

`Cc1c(-c2c(-c3ccc(F)o3)sc3ncnc(O[C@@H](Cc4ccccc4OCc4ccnn4CC(F)(F)F)C(=O)O)c23)ccc(OCCN2CCN(C)CC2)c1Cl`: the “activity change, negative = inhibition” value was 0.156%.

Turning to `Cn1cc(-c2nc(N[C@@H]3CCCC[C@@H]3N)c(F)c3c2C(=O)NC3)cn1`, the activity change, negative = inhibition was -16.3% [at 5.1 µM].

For `O=C1NC(=O)/C(=C\c2ccc(-c3ccc(F)cc3)o2)S1`, the “activity change, negative = inhibition” value was -4.46%.

Regarding `CONC(=O)Nc1ccc(-c2sc3c(c2CN(C)Cc2ccccc2)c(=O)n(-c2ccccc2)c(=O)n3Cc2c(F)cccc2F)cc1`, the “activity change, negative = inhibition” value was -21.3%.

Regarding `Cc1[nH]cnc1CN1CCN(C(=O)N[C@@H](CC(C)C)C(=O)O)[C@@H](Cc2ccccc2)C1=O`, the “activity change, negative = inhibition” value is -7.22%.

As for `O=C(O)CNC(=O)c1nc(Cl)c2ccccc2c1O`, the “activity change, negative = inhibition” value was -4.49%.

As for `CC(C)(O)c1coc(S(=O)(=O)NC(=O)Nc2c3c(cc4c2CCC4)CCC3)c1`, the “activity change, negative = inhibition” value was -11.5%.

With `Cc1nc(NC(=O)N2CCC[C@H]2C(N)=O)sc1-c1csc(C(C)(C)C)n1`, the “activity change, negative = inhibition” value was -29.9%.

Regarding `C/C=C1\NC(=O)[C@H]2CSSCC/C=C\[C@H](CC(=O)N[C@H](C(C)C)C(=O)N2)OC(=O)[C@H](C(C)C)NC1=O`, the Potency was 0.0104 µM (active).

Turning to `CC(C)[C@H]1C(=O)N[C@@H](CCCN=C(N)N)C(=O)NCC(=O)N[C@@H](CC(=O)O)C(=O)N[C@H](Cc2ccccc2)C(=O)N1C`, the “activity change, negative = inhibition” value was -7.31% [at 15.5 µM].

For `CC(C)n1c(=O)cc(N[C@@H](C)c2ccccc2)[nH]c1=O`, the “activity change, negative = inhibition” value is 21.4%.

As to `CSC[C@H]1CN(Cc2c[nH]c3c(N)ncnc23)C[C@@H]1O`, the “activity change, negative = inhibition” value was -23%.

In the case of `C=CC(=O)Nc1cccc(Oc2nc(Nc3ccc(N4CCN(C)CC4)c(F)c3)nc3[nH]ccc23)c1`, the Potency was 20.8 µM (active).

With `COCCOC(=O)N1CCN(S(=O)(=O)c2cc(F)c(Oc3ccc(Cl)cc3)c(F)c2)C(C(=O)NO)C1` (stereo not given), the Potency was 18.6 µM (active).

Regarding `COc1nc(N)nc2c1ncn2C1OC(CO)C(O)C1O` (stereo not given), the “activity change, negative = inhibition” value was -6.72%.

For `COc1ccc(COc2ccc(Cc3cnc(N)nc3N)cc2OC)cc1`, the “activity change, negative = inhibition” value is -59.7%.

Turning to `CCOC(=O)N[C@@H]1CC[C@@H]2[C@@H](C1)C[C@H]1C(=O)O[C@H](C)[C@H]1[C@H]2/C=C/c1ccc(-c2cccc(F)c2)cn1`, the “activity change, negative = inhibition” value is -9.53%.

On to `O=C(NO)c1ccc(C2=Nc3ccccc3Oc3ccccc32)cc1`, for which the Potency is 18.6 µM (active).

`O=C1CC(c2c[nH]c3ccc(F)cc23)C(=O)N1` (stereo not given): the “activity change, negative = inhibition” value is -5.38%.
